A selection: hits, their analogues and other compounds. The true share with any hit is near 1.6%.
KCNQ2 pot = enhances the rat KCNQ2 potassium channel; O88943; CHO-K1 KCNQ2, FluxOR thallium flux fluorescence; stronger effect = higher value; B-score at 10 µM; 310,000 compounds, 0.54% hits; AID 2239;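 active means fluorescence ratio B-score at least 3 SD of library B-scores, with initial fluorescence B-score within 3 of them, cut at about 5.3 in these data; same plate scores as AID 2156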;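 further: B-score of peak minus minimum over baseline fluorescence ratio after K+ and Tl+ stimulus; positive B-score means potentiation of KCNQ2 with more thallium influx and brighter signal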
Target sequence (O88943 whole entry, looked up): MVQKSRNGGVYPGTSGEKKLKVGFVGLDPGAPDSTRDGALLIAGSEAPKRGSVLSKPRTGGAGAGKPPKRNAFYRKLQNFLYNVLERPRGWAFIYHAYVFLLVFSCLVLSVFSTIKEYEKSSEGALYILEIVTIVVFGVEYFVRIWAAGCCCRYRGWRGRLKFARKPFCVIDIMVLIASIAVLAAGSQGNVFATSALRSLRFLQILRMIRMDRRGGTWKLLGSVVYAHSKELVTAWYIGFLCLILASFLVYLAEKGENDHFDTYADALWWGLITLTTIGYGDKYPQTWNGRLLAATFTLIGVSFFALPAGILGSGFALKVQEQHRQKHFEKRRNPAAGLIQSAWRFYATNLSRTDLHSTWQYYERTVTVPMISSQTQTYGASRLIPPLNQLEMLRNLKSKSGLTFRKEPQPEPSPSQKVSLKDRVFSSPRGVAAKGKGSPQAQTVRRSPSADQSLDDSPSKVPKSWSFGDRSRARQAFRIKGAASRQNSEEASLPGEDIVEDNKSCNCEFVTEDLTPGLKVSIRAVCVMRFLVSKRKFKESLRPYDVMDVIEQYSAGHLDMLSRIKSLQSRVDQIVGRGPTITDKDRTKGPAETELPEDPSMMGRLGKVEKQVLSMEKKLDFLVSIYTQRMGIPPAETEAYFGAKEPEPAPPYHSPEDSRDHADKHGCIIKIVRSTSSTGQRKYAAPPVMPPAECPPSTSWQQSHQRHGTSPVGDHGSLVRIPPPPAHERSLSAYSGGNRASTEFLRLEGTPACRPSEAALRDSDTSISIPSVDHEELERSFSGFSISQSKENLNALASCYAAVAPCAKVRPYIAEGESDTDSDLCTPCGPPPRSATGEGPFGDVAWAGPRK
KCNQ2 inh = blocks the rat KCNQ2 potassium channel | CHO-K1 KCNQ2, FluxOR thallium flux, 20 min; stronger effect = lower value | B-score at 10 µM | 310,000 compounds, 1.1% hits;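 active means fluorescence ratio B-score at most minus 3 library SDs, with starting brightness B-score within 2 library SDs, cut at about -5.5 in these data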
Kir21 conf inh = confirmation of mouse Kir2.1 potassium channel inhibitors; shares compounds with KCNQ2 pot; Kir2.1-expressing cells, FluxOR thallium flux fluorescence; stronger effect = lower value; Tl flux remaining, % of negative control (stronger effect = lower value), % at 10 µM; 2,300 compounds, 41% hits;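 active means Primary-screen hit whose thallium flux fell at least 3 control SD below untreated wells in both duplicates, with normal baseline fluorescence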;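 further: 0% = blank wells without stimulus and 100% = stimulated no-compound controls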
HEK293 Tl flux = alters thallium flux in parental HEK293 cells, Kir2.1 counter-screen; shares compounds with KCNQ2 pot; AID 2105; 2,300 compounds, 19% hits; FluxOR signal as % of negative control (100 = no effect), % at 10 µM; FluxOR thallium flux fluorescence; 0% = unstimulated blank wells;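 active means dye signal at least 3 control SD above or below untreated wells in both duplicates, raw fluorescence within 3, either direction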;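 further: percent is based on the flux ratio of peak minus minimum fluorescence over baseline F0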
CHO-K1 Tl ctr = counter-screen for KCNQ2 potentiators: effect in parental CHO-K1 cells. FluxOR thallium flux fluorescence; zero = vehicle mean+3SD, 100% = vehicle-minus-blank window. AID 2282. shares compounds with KCNQ2 pot. 1,200 compounds, 43% hits. activity increase over 3SD of controls, % at 10 µM;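 active means signal rise of at least 3 SD above the untreated control mean, in both duplicate wells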;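 further: counter screen of KCNQ2 potentiator hits so any rise reflects channel-independent effects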
KCNQ1 sel pot = selectivity of KCNQ2 potentiators: effect on human KCNQ1; shares compounds with KCNQ2 pot; CHO KCNQ1 stable, FluxOR thallium flux fluorescence; beyond 3SD, as % of vehicle-control signal; activation over 3SD threshold, % at 10 µM; 1,200 compounds, 28% hits;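 active means fluorescence ratio rise of at least 3 SD of vehicle wells above their mean, in both replicate wells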;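 further: 0% = vehicle mean plus 3 SD and 100% = vehicle minus unstimulated blank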
KCNQ2 pot confirm = rat KCNQ2 channel potentiator confirmation; CHO-KCNQ2 cells, FluxOR thallium flux fluorescence; potentiation, less the hit threshold, % at 10 µM; AID 2287; shares compounds with KCNQ2 pot; 1,200 compounds, 68% hits;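 active means fluorescence ratio rising 3 SD or more over the vehicle control mean in both replicates, plus primary screen hit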;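 further: peak minus minimum thallium fluorescence divided by baseline after K/Tl stimulus; 0% = vehicle mean plus 3 SD and 100% = vehicle minus unstimulated blank difference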
Kir21 spec = mouse Kir2.1 off-target activity of KCNQ2 potentiators; shares compounds with KCNQ2 pot; activity over 3SD threshold, % at 10 µM; HEK293 Kir2.1, FluxOR thallium flux fluorescence; 1,200 compounds, 2% hits; AID 2345;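 active means fluorescence ratio rise of at least 3 SD above the vehicle-control mean, seen in both replicates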;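 further: 0% = vehicle mean plus 3 SD and 100% = vehicle minus no-stimulus blank window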
KCNQ2 W236L MoA = potentiates the retigabine-insensitive rat KCNQ2 W236L mutant channel. 940 compounds, 10% hits. shares compounds with KCNQ2 pot. AID 2558. CHO KCNQ2-W236L, automated patch clamp current. current increase over 3SD of negative controls (%), stronger effect = higher value, % at 25 µM;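 active means current increase at least 3 SD of the untreated controls above them in both duplicate recordings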
Numbers without * were called inactive; i = inactive; nt = not tested or not shown.

SMILES | KCNQ2 pot | KCNQ2 inh | Kir21 conf inh | HEK293 Tl flux | others
COCC(=O)Nc1sc2c(c1C(=O)OC)CCCC2 | nt | i | nt | nt
O=C(CC12CCC(CC1)C2)NCc1ccc2c(c1)OCO2 | 11* | i | i | i | CHO-K1 Tl ctr=96*;KCNQ1 sel pot=-13;KCNQ2 pot confirm=44*;Kir21 spec=-26;KCNQ2 W236L MoA=i
O=C(NC(=S)N(CCO)Cc1ccccc1)c1ccc(F)cc1Cl | nt | i | nt | nt
O=C(Nc1ccc(F)cc1)c1ccc(CSc2ccc(Cl)cc2)o1 | 7.2* | i | i | i | CHO-K1 Tl ctr=2.2*;KCNQ1 sel pot=90*;KCNQ2 pot confirm=-9;Kir21 spec=-44;KCNQ2 W236L MoA=i
Cc1cccc(NC(=O)NCc2ccc3c(c2)OCO3)c1 | 11* | i | i | i | CHO-K1 Tl ctr=4.1*;KCNQ1 sel pot=-12;KCNQ2 pot confirm=20*;Kir21 spec=-41;KCNQ2 W236L MoA=i
Cc1ccc(C(=O)Nc2ccc3c(c2)CCC3)cc1 | 0.92 | i | nt | nt
COc1ccccc1OCCSc1nc2ccccc2n1CC(N)=O | nt | i | nt | nt
CC(=O)c1cccc(NC(=O)Cc2coc3cc4c(cc23)CCC4)c1 | 1.4 | i | nt | nt
Cc1ccc(NC(=O)NNC(=O)CN2C(=O)COc3ccccc32)cc1 | 2.1 | i | nt | nt
ClC1(Cl)CC1Cn1cnc2ccccc21 (configuration not stated) | 1.2 | i | nt | nt
CN(C(=S)NC(=O)/C=C/c1ccc(F)cc1)C1CCCCC1 | nt | i | nt | nt
COc1cc2[nH]c(=O)n(CCC(=O)NCCCN3CCN(c4ccccc4F)CC3)c(=O)c2cc1OC | 1 | i | nt | nt
CN(C)CC/C=C1/c2cc(F)ccc2Sc2ccc(Cl)cc21 | nt | i | 25%* | i
Cc1nn(-c2ccccc2)c(N2CCCC2)c1/C=N/NC(=S)Nc1ccccc1F | nt | i | nt | nt
CC(=N)C1=C(O)CC(c2ccccc2)CC1=O (configuration not stated) | nt | i | nt | nt
CS(=O)(=O)N(CC(=O)N1CCCCC1)C1CCCCC1 | 13* | i | i | i | CHO-K1 Tl ctr=-8;KCNQ1 sel pot=-25;KCNQ2 pot confirm=-12;Kir21 spec=-23
O=C(OCc1cccc([N+](=O)[O-])c1)c1ccc2ccccc2n1 | 0.65 | i | nt | nt
COc1ccc(Nc2nc(N3CCCCC3)nc3ccccc23)c(OC)c1 | nt | i | i | i
O=C(O)c1ccc(Cl)c(NCc2cccs2)c1 | nt | i | nt | nt
O=C(Nc1ccc(Cl)cc1Cl)c1n[nH]c(Cn2cncn2)n1 | 7.1* | i | i | i | CHO-K1 Tl ctr=-11;KCNQ1 sel pot=50*;KCNQ2 pot confirm=-9;Kir21 spec=-23;KCNQ2 W236L MoA=i
Cc1nn(CCCC(=O)NCCCN2CCN(C)CC2)c(=O)c2c1sc1ccccc12 | 0.97 | i | nt | nt
C=CCOc1c(Br)cc(CNc2ccc(NC(=O)CCC)cc2)cc1OCC | 18* | i | i | i | CHO-K1 Tl ctr=-13;KCNQ1 sel pot=80*;KCNQ2 pot confirm=32*;Kir21 spec=-33;KCNQ2 W236L MoA=i
CCCCc1cc(O)c(CCCC)c(O)c1 | 8.7* | i | nt | nt | CHO-K1 Tl ctr=-16;KCNQ1 sel pot=-15;KCNQ2 pot confirm=38*;Kir21 spec=-55;KCNQ2 W236L MoA=i
O=C(NCc1ccccc1)c1noc2c1CCCC2 | nt | i | nt | nt
COc1cc(CNCCN2CCOCC2)ccc1OCc1ccc(Cl)cc1Cl | nt | i | nt | nt
SMILES | KCNQ2 pot | KCNQ2 inh | Kir21 conf inh | HEK293 Tl flux | others
COc1ccc(C(=O)N(Cc2ccco2)Cc2cccs2)c(O)c1 | nt | i | nt | nt
O=C(CSc1n[nH]c(-c2ccncc2)n1)Nc1ccc(Br)cc1 | nt | i | nt | nt
CCN(CC)c1ccc(NC(=O)c2cccc(F)c2)c(C)c1 | 17* | i | i | i | CHO-K1 Tl ctr=-12;KCNQ1 sel pot=-8;KCNQ2 pot confirm=49*;Kir21 spec=-25;KCNQ2 W236L MoA=i
CCCn1c(N)c(N(CCOC)C(=O)CSCC(=O)Nc2cccc(C)c2)c(=O)[nH]c1=O | 0.71 | i | nt | nt
C=CCSc1nc2sc3c(c2c(=O)n1CC)CCc1ccccc1-3 | 5.7* | i | i | 194%* | CHO-K1 Tl ctr=-1;KCNQ1 sel pot=-16;KCNQ2 pot confirm=18*;Kir21 spec=-31;KCNQ2 W236L MoA=6.7%*
C=CCN(CC(O)c1cccc([N+](=O)[O-])c1)C(C)CCc1ccccc1 (configuration not stated) | nt | i | nt | nt
Cc1cc(C)c(NC(=O)c2ccccc2CCc2ccccc2)c(C)c1 | nt | i | nt | nt
O=c1c2ccccc2ncn1CCCCOc1ccc(Br)cc1 | nt | i | nt | nt
CCN1CCN(CCNC(=O)CSCc2nc(-c3ccc(OC)c(OC)c3)oc2C)CC1 | 10* | i | i | i | CHO-K1 Tl ctr=22*;KCNQ1 sel pot=-15;KCNQ2 pot confirm=-21;Kir21 spec=-30
CCOc1cc(CNCc2cccs2)cc(Br)c1OCC | nt | i | nt | nt
CNc1nc(Nc2ccc(Br)cc2)nc(N)c1[N+](=O)[O-] | nt | i | nt | nt
O=c1c2ccccc2c(C=NC2CCS(=O)(=O)C2)c(O)n1-c1ccccc1 (configuration not stated) | 0.49 | i | nt | nt
O=C(Nc1nnc(-c2ccc3c(c2)CCCC3)o1)c1ccccc1 | 7.1* | i | i | 289%* | CHO-K1 Tl ctr=-10;KCNQ1 sel pot=-14;KCNQ2 pot confirm=8.6*;Kir21 spec=-26;KCNQ2 W236L MoA=i
CC1=NN(C(=O)c2nn(C)cc2Br)C(O)(C(F)(F)F)C1 (configuration not stated) | nt | i | nt | nt
COc1cc(CNCCc2c[nH]c3ccccc23)cc(Cl)c1OCC(N)=O | 1.9 | i | nt | nt
Cc1ccc(CNc2nc(C)cs2)cc1 | nt | i | nt | nt
CC12CCC(c3c(C(=O)O)nn(-c4ccccc4)c31)C2(C)C (configuration not stated) | 0.88 | i | nt | nt
CCN(CC(=O)Nc1ccc(NC(C)=O)cc1)C(=O)Cc1ccc(Cl)c(Cl)c1 | 0.88 | i | nt | nt
O=C(NCCCN1CCOCC1)c1ccc(NS(=O)(=O)c2ccccc2)cc1 | 0.34 | i | nt | nt
CC(C)CC(=O)NC(Nc1ccccc1F)C(Cl)(Cl)Cl (configuration not stated) | nt | i | nt | nt
CC1CCCC(NC(=O)Cc2ccc(Br)cc2)C1C (configuration not stated) | 5.5* | i | i | i | CHO-K1 Tl ctr=49*;KCNQ1 sel pot=1.4*;KCNQ2 pot confirm=3.0*;Kir21 spec=-12;KCNQ2 W236L MoA=i
COc1ccc(Br)cc1S(=O)(=O)N1CCOCC1 | 2 | i | nt | nt
